# Results: PubChem BioAssay (NCATS)
# Records with an inconclusive call do not appear. A number with no mark means an inactive call. The source made the active and inactive calls. Calls follow the shape of the dose curve; as a rule, active = well fitted cell-killing curve with a large enough effect; inconclusive = small, poorly fitted or top-dose-only effect; inactive = flat fitted curve, though single readings scatter.
# Assay: qHTS of pediatric cancer cell lines to identify multiple opportunities for drug repurposing: Primary screen for TC32 cells (AID 1347089); also: nearly all actives have a fitted effect of over 60% in size
# Conditions: TC32 Ewing sarcoma viability, CellTiter-Glo luminescence, 48 h; series mostly up to 45.8 µM; activity change, negative = cytotoxic: at the top concentration
# Procedure, shortened: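 Luminescent ATP read-out (CellTiter-Glo) of metabolically active TC32 cells after 48 h exposure. Concentration-response curves came from 11-point (MIPE, 0.78 nM–46 µM) or 8-point (NPC, 0.59 nM–46 µM) primary titrations; follow-up used 11 points.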
# % is scaled to controls: 0 for no effect and ±100 for the full control effect; potency is read from the fitted curve at half-maximal effect.
SMILES,"activity change, negative = cytotoxic [%]",Potency
O=C(O)P(=O)(O)O,3.34,
CC(C)n1c(/C=C/[C@@H](O)C[C@@H](O)CC(=O)O)c(-c2ccc(F)cc2)c2ccccc21,,16.7 µM (active)
C=C[C@H]1CN2CC[C@H]1C[C@@H]2[C@@H](O)c1ccnc2ccc(OC)cc12,15.8,
O=C(O)CCNC(=O)c1ccccc1,10,
CC(C)NCC(O)c1ccc2ccccc2c1 (configuration not stated),5.57,
CC(=C(CCOC(=O)C(C)C)SSC(CCOC(=O)C(C)C)=C(C)N(C=O)Cc1cnc(C)nc1N)N(C=O)Cc1cnc(C)nc1N,7.44,
CN1CCN(c2c(F)cc3c(=O)c(C(=O)O)cn4c3c2SCC4)CC1,4.02,
Cc1cccc(C)c1NC(=O)CN1CCCCCC1,4.95,
CCN(CC)CCOC(=O)C(Cc1cccc2ccccc12)CC1CCCO1 (configuration not stated),-1.23,
Cc1cc(-c2ccccc2)nnc1NCCN1CCOCC1,1.77,
CCN1CCN(C(=O)N[C@@H](C(=O)N[C@@H]2C(=O)N3C(C(=O)O)=C(CSc4nnnn4C)CS[C@H]23)c2ccc(O)cc2)C(=O)C1=O,7.12,
O=C(CN1CCN(Cc2ccc3c(c2)OCO3)CC1)N1c2ccccc2Sc2ccccc21,17.8,
O=S(c1cc(Cl)cc(Cl)c1O)c1cc(Cl)cc(Cl)c1O,-4.54,
Cc1ccc(O)c([C@H](CCN(C(C)C)C(C)C)c2ccccc2)c1,-6.26,
COc1ccc(CCN(C)CCCN2CCc3cc(OC)c(OC)cc3CC2=O)cc1OC,5.72,
C=C[C@@]1(C)CC(=O)[C@]2(O)[C@@]3(C)[C@@H](O)CCC(C)(C)[C@@H]3[C@H](O)[C@H](OC(C)=O)[C@@]2(C)O1,12.8,
CCCCC(CC)CN1CN(CC(CC)CCCC)CC(C)(N)C1 (configuration not stated),-12.2,
CC(=O)Nc1ccc(OC(=O)c2ccccc2OC(C)=O)cc1,7.92,
OCc1ccccn1,-1.2,
COc1cc(O)c(C(=O)c2ccccc2)cc1S(=O)(=O)O,12.7,
CCNC(=O)/C=C/c1cccc(Br)c1,7.96,
OC1C(O)C(O)C(O)C(O)C1O (configuration not stated),6.08,
Clc1cccc(C(c2ccc3nc[nH]c3c2)n2ccnc2)c1 (configuration not stated),13.3,
O=C1c2cccc3c2[C@H](CCC3)CN1[C@@H]1CN2CCC1CC2,-2.35,
CC(=O)Nc1ncc([N+](=O)[O-])s1,11.2,
CC(C)Nc1cccnc1N1CCN(C(=O)c2cc3cc(NS(C)(=O)=O)ccc3[nH]2)CC1,3,
CN(C)CCOC(=O)C(c1ccccc1)C1(O)CCCC1 (configuration not stated),8.09,
